Data from the supplement of paper PMC8728848.
The sample as a whole holds a higher share of the strongest signals than the screen did.

B1: OrfX (Escherichia coli), Q9X4B6_ECOLX (protein)
chain: MIKIARIAVTLGLLSSLGAQAYAAGLVVNDNDLRNDLAWLSDRGVIHLSLSTWPLSQEEIARALKKAKPSYSSEQVVLARINQRLSALKADFRVTGYTSTDQPGTPQGFGQTQPADNSLGLAFNNSGEWWDVHLQGNVEGGERISNGSRFNANGAYGAVKFWNQWLSFGQVPQWWGPGYEGSLIRGDAMRPMTGFLMQRAEQAAPETWWLRWVGPWQYQISASQMNQYTAVPHAKIIGGRFTFTPFQSLELGASRIMQWGGEGRPQSFSSFWDGFTGHDNTGTDNEPGNQLAGFDFKFKLEPTLGWPVSFYGQMVGEDESGYLPSANMFLGGVEGHHGWGKDTVNWYVEAHDTRTNMSRTNYSYTHHIYKDGYYQQGYPLGDAMGGDGQLIAGKVELITEDNQRWSTRLVYAKVNPENQSINKAFPHADTLKGLQLGWSGDVYQSVRLNTSLWYTNANNSDSDDVGASAGIEIPFSL
B2: SrpA (Streptococcus sanguis) (protein)
chain: SSKSESTVNSQSASSETNRSSTNNGSTSSSSETARVRKRRATDTTPPTITVPSDIIAYRGEEFEFYFEITDDSGQVKNIELSTFGKPLGLNWLEYSEDNFNVPGNATSDNPLRVRVHGTVPLNEPIPADKNRAQFTRTIRAWDAAGNVSSNITFVIKYRAQTDKYNPADPTITYVDRLSSLSPSEKNAVEAAVRAANPQIPAAARITVSANGTVTITYPDSSTDTITANRVVKDLASSRSALT

How the values were obtained:
Assay in all cases: glycan array binding signal (z-score within array); higher = stronger binding
Details in all cases: glycan notation: IUPAC condensed, linker removed
[1] = target: Neu5Ac(a2-3)Gal(b1-3)[Neu5Ac(a2-6)]GlcNAc(b1-3)[Fuc(a1-3)[Gal(b1-4)]GlcNAc(b1-6)]Gal(b1-4)Glc
In short: (§1)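 The binding signal is a Z-score computed within each array. Data were drawn from 3228 arrays in the Consortium for Functional Glycomics database, restricted to those with a known protein sequence. Scores were averaged over arrays of the same protein sequence at different concentrations or buffers, and over linkers, and negative values can be taken as non-binding.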

[2] = target: Neu5Ac(a2-3)Gal(b1-4)GlcNAc(b1-2)Man
In short: as §1

[3] = target: Neu5Ac(a2-3)Gal(b1-4)[Fuc(a1-3)]GlcNAc(b1-3)Gal(b1-4)[Fuc(a1-3)]GlcNAc(b1-3)Gal(b1-4)[Fuc(a1-3)]GlcNAc
In short: as §1

[4] = target: Neu5Ac(a2-3)Gal(b1-4)[Fuc(a1-3)]GlcNAc(b1-3)GalNAc
In short: as §1

[5] = target: Neu5Ac(a2-6)Gal(b1-4)GlcNAc(b1-3)Gal(b1-4)GlcNAc(b1-3)Gal(b1-4)GlcNAc
In short: as §1

[6] = target: Neu5Ac(a2-6)Gal(b1-4)GlcNAc(b1-6)GalNAc
In short: as §1

[7] = target: Neu5Ac(a2-8)Neu5Ac(a2-3)Gal(b1-3)GalNAc(b1-4)[Neu5Ac(a2-8)Neu5Ac(a2-3)]Gal(b1-4)Glc
In short: as §1

Neu5Ac(b2-6)GalNAc = target: Neu5Ac(b2-6)GalNAc
In short: as §1

[8] = target: Neu5Ac9Ac(a2-3)Gal(b1-3)GlcNAc
In short: as §1

[9] = target: Fuc(a1-2)Gal(b1-4)GlcNAc(b1-3)Gal(b1-4)GlcNAc
In short: as §1

[10] = target: Fuc(a1-2)Gal(b1-4)GlcNAc(b1-3)Gal(b1-4)GlcNAc(b1-3)Gal(b1-4)GlcNAc
In short: as §1

Fuc(a1-2)[Gal(a1-3)]Gal = target: Fuc(a1-2)[Gal(a1-3)]Gal
In short: as §1

[11] = target: Fuc(a1-3)[Gal(b1-4)]GlcNAc(b1-3)Gal(b1-3)[Fuc(a1-4)]GlcNAc
In short: as §1

[12] = target: Fuc(a1-3)[GalNAc(b1-4)]GlcNAc
In short: as §1

Gal(a1-3)Gal(b1-4)Glc = target: Gal(a1-3)Gal(b1-4)Glc
In short: as §1

Gal(a1-3)GalNAc = target: Gal(a1-3)GalNAc
In short: as §1

[13] = target: Gal(b1-3)GalNAc(b1-4)[Neu5Ac(a2-3)]Gal(b1-4)Glc
In short: as §1

[14] = target: Gal(b1-4)GlcNAc(b1-6)GalNAc
In short: as §1

Gal3S(b1-3)GlcNAc = target: Gal3S(b1-3)GlcNAc
In short: as §1

[15] = target: GalNAc(b1-3)Gal(a1-4)Gal(b1-4)GlcNAc
In short: as §1

[16] = target: GlcNAc(b1-3)Gal(b1-3)GalNAc
In short: as §1

[17] = target: GlcNAc(b1-3)Gal(b1-4)GlcNAc
In short: as §1

[18] = target: GlcNAc(b1-3)[GlcNAc(b1-4)][GlcNAc(b1-6)]GlcNAc
In short: as §1

Kdn(a2-3)Gal(b1-3)GlcNAc = target: Kdn(a2-3)Gal(b1-3)GlcNAc
In short: as §1

[19] = target: Man(a1-2)Man(a1-3)[Man(a1-2)Man(a1-6)]Man
In short: as §1

[20] = target: Man(a1-2)Man(a1-3)[Man(a1-2)Man(a1-6)]Man(a1-6)[Man(a1-2)Man(a1-2)Man(a1-3)]Man(b1-4)GlcNAc(b1-4)GlcNAc
In short: as §1

[21] = target: Man(a1-3)[Man(a1-6)]Man(a1-6)[Man(a1-3)]Man(b1-4)GlcNAc(b1-4)GlcNAc
In short: as §1

[22] = target: Man(a1-3)[Man(a1-6)]Man(b1-4)GlcNAc(b1-4)GlcNAc
In short: as §1

[23] = target: Neu5Ac(a2-3)Gal(b1-3)GalNAc(b1-4)[Neu5Ac(a2-3)]Gal(b1-4)Glc
In short: as §1

[24] = target: Neu5Ac(a2-3)[Neu5Ac(a2-6)]GalNAc
In short: as §1

Neu5Ac(a2-6)GalNAc = target: Neu5Ac(a2-6)GalNAc
In short: as §1

[25] = target: Neu5Ac(a2-8)Neu5Ac(a2-8)Neu5Ac
In short: as §1

[26] = target: Neu5Ac(a2-8)Neu5Ac(a2-8)Neu5Ac(a2-3)[GalNAc(b1-4)]Gal(b1-4)Glc
In short: as §1

[27] = target: Neu5Ac(a2-8)Neu5Ac(a2-8)Neu5Ac(a2-8)Neu5Ac(a2-3)[GalNAc(b1-4)]Gal(b1-4)Glc
In short: as §1

[28] = target: Neu5Gc(a2-3)Gal(b1-4)GlcNAc
In short: as §1

Binder	glycan array binding signal (z-score) [1]	glycan array binding signal (z-score) [2]	glycan array binding signal (z-score) [3]	glycan array binding signal (z-score) [4]	glycan array binding signal (z-score) [5]	glycan array binding signal (z-score) [6]	glycan array binding signal (z-score) [7]	glycan array binding signal (z-score) (Neu5Ac(b2-6)GalNAc)	glycan array binding signal (z-score) [8]	glycan array binding signal (z-score) [9]	glycan array binding signal (z-score) [10]	glycan array binding signal (z-score) (Fuc(a1-2)[Gal(a1-3)]Gal)	glycan array binding signal (z-score) [11]	glycan array binding signal (z-score) [12]	glycan array binding signal (z-score) (Gal(a1-3)Gal(b1-4)Glc)	glycan array binding signal (z-score) (Gal(a1-3)GalNAc)	glycan array binding signal (z-score) [13]	glycan array binding signal (z-score) [14]	glycan array binding signal (z-score) (Gal3S(b1-3)GlcNAc)	glycan array binding signal (z-score) [15]	glycan array binding signal (z-score) [16]	glycan array binding signal (z-score) [17]	glycan array binding signal (z-score) [18]	glycan array binding signal (z-score) (Kdn(a2-3)Gal(b1-3)GlcNAc)	glycan array binding signal (z-score) [19]	glycan array binding signal (z-score) [20]	glycan array binding signal (z-score) [21]	glycan array binding signal (z-score) [22]	glycan array binding signal (z-score) [23]	glycan array binding signal (z-score) [24]	glycan array binding signal (z-score) (Neu5Ac(a2-6)GalNAc)	glycan array binding signal (z-score) [25]	glycan array binding signal (z-score) [26]	glycan array binding signal (z-score) [27]	glycan array binding signal (z-score) [28]
B1	-0.357	7.89	-0.34	7.1	-0.288	3.4	-0.409	-0.166	-0.162	–	–	–	–	–	–	–	–	–	–	–	–	–	–	–	–	–	–	–	–	–	–	–	–	–	–
B2	–	–	–	–	–	–	–	–	–	-0.109	2.25	0.762	-0.157	-0.159	0.291	-0.317	-0.532	-0.04	0.646	-0.265	1.6	-0.543	-0.657	0.272	-0.848	-0.332	1.57	-0.474	-0.383	-0.566	5.01	-0.629	-0.901	2.24	-0.45
